# Data as given in PubChem BioAssay AID540259 (Broad Institute, 2011).
# Measured potencies and affinities stand elsewhere. Unmarked numbers belong to inactive results.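 How the source made its calls: active means cell killing, meaning signal decrease, with fitted half-maximal dose at or below ten times the top valid tested dose; inconclusive means poor fit, or flat curve with 30 to 70% signal loss; inactive means the rest.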
# Experiment: HeLa cell cytotoxicity, dose response, cytotoxicity control for MITF activator project, CellTiter-Glo luminescence, cherry-pick samples (AID 540259);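 further: 0% = DMSO neutral control and -100% = mitoxantrone positive control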
# Conditions: HeLa viability, CellTiter-Glo ATP luminescence, 24 h; series mostly up to 35 µM; activity change, negative = cytotoxicity: at the top concentration
row,SMILES,"activity change, negative = cytotoxicity [%]"
1,Cc1noc(N)c1C(=O)Nc1ccc(C(C)(C)C)cc1,-8.76
2,O=C(Cc1ccccc1F)Nc1ccc(SC(F)F)cc1,-0.022
3,[O-]/[N+](=C\C=C\c1ccccc1)c1ccccc1,-0.305
4,COc1cccc(/C=N/Nc2c(Cl)cncc2Cl)c1O,-9.53
5,Cc1cc(NC(=O)Nc2ccc3c(ccn3C)c2)sn1,12.1
6,CCc1cccc(NC(=O)c2sc3nc4n(c(=O)c3c2C)CCC4)c1,-1.51
7,N#C/C(C(=O)N1CCCCC1)=C1\Nc2ccccc2S1,9.85
8,CCCCSc1nsc(NC(C)=O)n1,3.89
9,COc1ccc(/C=N/Nc2nccnc2Cl)c(OC)c1,8.52
10,Cc1[nH]n(-c2cccc(Cl)c2)c(=O)c1C=NCC(C)C,11
11,CC(C)CNC(=O)C1CCN(Cc2ccc(OCc3ccccc3)cc2)CC1,-2.62
12,CCCCNC(=O)c1cc2ccccc2s1,2.01
13,Cc1ccccc1Nc1nc(N)nc(COC(=O)c2ccccc2)n1,11.2
14,COc1ccccc1/C=C/C=N/n1c(-c2ccccn2)n[nH]c1=S,2.88
15,COc1ccc(Br)c(C(=O)Nc2nc3ccccc3[nH]2)c1,-2.95
16,Cn1ccs/c1=N\C(=O)Nc1ccccc1,2.38
17,CC(=O)c1cccc(NC(=O)c2cc3nc(C)cc(C)n3n2)c1,-6.5
18,CC(=O)N1N=C(c2ccc(C)cc2)OC1c1ccc(Br)cc1 (configuration not stated),1.6
19,O=C(Cc1ccccc1)Nc1nc(-c2cccs2)cs1,-7.3

row,SMILES,"activity change, negative = cytotoxicity [%]"
1,C=CCN=C1S/C(=C\c2ccc(N(C)C)cc2)C(=O)N1CC=C,-1.96
2,Cc1nc2ccccn2c1C(=O)N/N=C/c1ccc2c(c1)OCO2,-3.12
3,Cc1ccc(CNc2ccc3c(c2)ncn3C(C)C)cc1,-10.8
4,Oc1[nH]c2ccccc2c1C=Nc1ccccc1,-4.29
5,COc1ccc(-c2noc(-c3cccc(OC)c3OC)n2)cc1OC,-1.26
6,Cc1cccc(NC(=O)c2sc3nc(N)c(C#N)cc3c2N)c1,-3.44
7,c1ccc(-c2ccc3[nH]ccc3c2)cc1,-0.975
8,COc1ccc(Oc2ncnc3sccc23)cc1,2.48
9,Cc1nc(-c2ccc(NC(=O)c3ccccc3Br)cc2)cs1,10.2
10,CCCc1nc2ccc(NC(C)=O)cc2c(=O)n1Cc1ccc(Cl)cc1,11
11,COc1cccc(C2Nc3ccccc3C(=O)N2c2ccc(F)cc2)c1O (configuration not stated),-0.088
12,O=C(Nc1cnc2ccccc2c1)N1CCCCC1,17
13,O=C(O)c1ccc(/C=C/c2ccc3cccc(O)c3n2)cc1,6.91
14,c1csc(-c2nc(N3CCCCC3)no2)c1,-0.703
15,CCCC(=O)N1c2ccc(-c3csc(N)n3)cc2CC1C (configuration not stated),16
16,O=C1c2ccccc2C(=O)N1CCc1c[nH]c2ccccc12,-2.72
17,Cc1nc2ccc(NC(=O)Cc3c(F)cccc3Cl)cc2s1,2.92
18,Cc1ccc(Nc2nc(CSc3n[nH]c(N)n3)cs2)cc1,4.55
